Bioassay records (PubChem)
TDP1 cell noCPT – qHTS for Inhibitors of human tyrosyl-DNA phosphodiesterase 1 (TDP1): qHTS in cells in absence of CPT. DT40 Tdp1-/- hTDP1 cells, no CPT, ATP luminescence, 48 h. Potency, µM (series often up to 46.2 µM), usual class: inhibitors. 420,000 compounds, 15% hits. AID 686978, 2013; further: nearly all actives have a fitted effect of over 55% in size
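Growth of hTDP1-complemented DT40 Tdp1-knockout cells is measured by ATP luminescence after at least 48 hr compound exposure at 37 °C, with DMSO substituting for the 20 nM CPT used in the parallel screen.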
VDR inh – vitamin D3 receptor (human) inhibition | 400,000 compounds, 0.93% hits | VDR-SRC2-3 peptide fluorescence polarization, 2 h | P11473 | Potency, µM, actives largely listed as inhibitors
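Fluorescence polarization assay measuring small-molecule disruption of VDR binding to the coregulator peptide SRC2-3. Compounds were pin-transferred (23 nl) into the reagent mix and incubated 2 h at room temperature before reading.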
TDP1 cell CPT – DT40-hTDP1 cell growth loss with CPT; 420,000 compounds, 12% hits; Potency, µM (titrated, usually from 46.2 µM), hits mostly inhibitors; chicken DT40 Tdp1-/-;hTDP1 cells + 20 nM CPT, ATP luminescence, 48 h; further: nearly all actives have a fitted effect of over 55% in size
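Chicken DT40 Tdp1-/- cells stably complemented with human TDP1 were seeded at 400 cells/well in medium containing 20 nM camptothecin, exposed to pin-transferred compounds, and grown at 37 °C for at least 48 hr. Viability was read as ATP luminescence.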
TDP1 inh – TDP1 (human) enzyme inhibition; recombinant TDP1, AlphaScreen DNA substrate cleavage; AID 485290; 350,000 compounds, 0.28% hits; Potency, µM (top dose mostly 130 µM), hits mostly inhibitors; further: nearly all actives have a fitted effect of over 40% in size
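Recombinant E. coli-expressed Tdp1 (1 nM) preincubated with compound 15 min at RT, then 5'-biotin/3'-phosphotyrosine-FITC DNA substrate (15 nM) added for 5 min. AlphaScreen beads (10 ug/ml) added, 10 min RT; tyrosine-FITC cleavage read as signal loss.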
GCN5L2 inh – GCN5L2 (KAT2A) acetyltransferase inhibition; 390,000 compounds, 0.21% hits; GCN5L2 HAT assay, ThioGlo1 CoA-SH fluorescence; Potency, µM (top dose mostly 58.9 µM), usual class: inhibitors; AID 504327; Q92830
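Fluorescence readout, Ex340nm/Em540nm: ThioGlo1 (50uM final) reacts with free CoA thiol released as 20nM GCN5L2 acetylates H3(1-25) peptide (75uM) using acetyl-CoA (70uM). Compound and enzyme sat 15 min beforehand; 20 min room-temperature reaction.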
PLK1 PBD block – blocks phosphopeptide binding to human PLK1 polo-box domain. AID 720504. 360,000 compounds, 2.8% hits. Plk1 PBD binding of FITC phosphopeptide, fluorescence polarization. Potency, µM, hits mostly inhibitors. P53350; further: series mostly up to about 57 µM; nearly all actives have a fitted effect of over 65% in size
Target sequence (P53350 whole entry, looked up, the tested form may be a part): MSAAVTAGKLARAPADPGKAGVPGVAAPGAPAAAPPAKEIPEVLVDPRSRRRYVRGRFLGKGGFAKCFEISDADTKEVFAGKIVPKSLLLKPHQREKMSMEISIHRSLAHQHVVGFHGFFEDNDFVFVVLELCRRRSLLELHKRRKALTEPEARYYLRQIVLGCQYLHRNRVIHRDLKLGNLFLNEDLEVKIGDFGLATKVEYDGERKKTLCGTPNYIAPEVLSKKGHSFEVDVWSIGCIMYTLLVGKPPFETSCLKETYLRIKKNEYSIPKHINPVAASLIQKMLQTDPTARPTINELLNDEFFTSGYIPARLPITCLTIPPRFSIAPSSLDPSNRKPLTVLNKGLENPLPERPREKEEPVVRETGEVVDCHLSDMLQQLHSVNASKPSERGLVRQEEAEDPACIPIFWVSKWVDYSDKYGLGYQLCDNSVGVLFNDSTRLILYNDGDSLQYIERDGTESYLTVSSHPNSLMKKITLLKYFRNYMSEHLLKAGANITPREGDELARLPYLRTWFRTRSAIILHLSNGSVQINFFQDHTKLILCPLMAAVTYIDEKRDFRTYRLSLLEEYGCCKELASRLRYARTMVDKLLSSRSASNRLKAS
Hits are given with their value; i = inactive; ? = inconclusive; nt = not tested or not shown; [ ] = another dose, or the depositor's remark. Rows were chosen to be rich in hits. Some 18% of all compounds tested hit in one or more screens of this group. The call rests on the fitted dose curve; in most records, active means well fitted curve in the direction sought with a large enough effect; inconclusive means small, poorly fitted or top-dose-only effect, or another doubt; inactive means no such curve, though single readings can be large; an effect the other way counts as inactive or inconclusive.

SMILES	TDP1 cell noCPT	VDR inh	TDP1 cell CPT	TDP1 inh	GCN5L2 inh	PLK1 PBD block
Cc1cccc(-c2c3c(=O)n(C)c(=O)n(C)c3cn2-c2cc(N)c(Cl)cc2Cl)c1	3.7µM	i	5.8µM	i	i	nt
OCCN1CCN(c2ncnc3c2ncn3[C@H]2CN(Cc3ccc(-c4ccccc4)cc3)C[C@@H](CO)O2)CC1	6.51µM	nt	5.17µM	nt	nt	i
Cc1onc(-c2ccccc2)c1C(=O)NNC(=S)NC(=O)/C=C/c1ccccc1	18µM	i	21µM	i	i	i
CC(C)C1C(=O)N(Cc2cn(CCC3OCCO3)nn2)CCS(=O)(=O)N1Cc1ccc(-c2cccc(CO)c2)cc1 (stereo unspecified)	23µM	nt	?	nt	nt	i
O=S(=O)(c1ccc2c(c1)OCCO2)C1CCN(S(=O)(=O)c2c(F)cccc2F)CC1	nt	nt	nt	i	nt	nt
COc1ccccc1CNc1nc2c(S(=O)(=O)c3ccccc3)nnn2c2ccc(Cl)cc12	?	i	?	i	25µM	nt
CC(C)CCNC(=O)Nc1ccc2c(c1)N(Cc1ccccc1)C(=O)c1ccccc1S2	?	i	18µM	i	i	nt
C=CCOc1ccc(C2=NO[C@@H]3[C@@H]4C[C@@H]([C@H]5C(=O)N(C)C(=O)[C@@H]45)[C@H]23)cc1	i	i	i	i	i	i
Cc1cc(C)n(CCc2nc(-c3ccc(C(C)(C)C)cc3)cs2)n1	12µM	i	23µM	i	i	i
CC1CCC(C(C)C)C2=C1C(C#N)(C#N)C(C#N)(C#N)C(c1ccccc1)N2 (stereo unspecified)	18µM	89µM	?	i	i	?
Cc1ccc(NC(=O)CSC2=Nc3ccccc3C3=NC(Cc4ccccc4)C(=O)N23)cc1C (stereo unspecified)	13µM	i	9.2µM	i	i	nt
Cc1ncoc1C(=O)N1CCOc2ccc(CN3CCN(c4ccccn4)CC3)cc2C1	?	nt	i[9.04 µM]	nt	nt	nt
CO[C@H]1[C@H](NC(=O)c2cccs2)c2ccccc2C12CCN(Cc1cccn1-c1cccnc1)CC2	i	nt	i	nt	nt	nt
CCC1CN(CC(=O)NCc2cc(C)n(C)n2)Cc2cc(OC)ccc2O1 (stereo unspecified)	i	nt	i[9.04 µM]	nt	nt	nt
COc1ccc(-c2nc(CS(=O)(=O)CC(=O)NCc3ccccc3OC)c(C)o2)cc1	i	i	i	i	i	i
O=C(O)c1ccccc1OC(C(=O)Nc1cc(Cl)cc(Cl)c1)c1ccccc1 (stereo unspecified)	25.9µM	i	29.1µM	nt	i	i
COc1ccc(CCNC(=O)COC(=O)C2CC2)cc1OC	i	i	i	i	i	i
CC(C(=O)NCCc1ccc(Cl)cc1)n1c(=O)c2cccn2c2cccnc21 (stereo unspecified)	18µM	i	?	i	i	i
COC(=O)[C@@H]1O[C@@H](c2c(OC)c(OC)c(C)c(OC)c2OC)[C@H](C)[C@@H](O)[C@@H]1C	nt	nt	nt	i[21 µM]	nt	nt
Cc1ccc(NC(=O)Cc2ccc(Cl)c(Cl)c2)cc1S(=O)(=O)N(C)C	23.1µM	i	?	i	i	i
O=C(O)C1CCCN1 (stereo unspecified)	i	i	i	i	i	nt
Cc1ccc(-n2nc(C)c3c(-c4cccs4)c(C#N)c(N)nc32)cc1	23µM	i	?	i	i	i
CCN(C(=O)CSc1nc2ccccc2n1CC(=O)NCc1ccc(OC)cc1)c1ccccc1	23.1µM	i	?	i	i	nt
COc1ccc(-n2nc(C(=O)c3cccs3)cc(-c3nc4ccccc4[nH]3)c2=N)cc1	5.8µM	i	5.8µM	i	i	i
CCOC(=O)c1[nH]c2c(c1Cc1ccccc1C)C(=O)CC(c1cc(OC)ccc1OC)C2 (stereo unspecified)	?	i	?	i[12.3 µM]	i	nt
SMILES	TDP1 cell noCPT	VDR inh	TDP1 cell CPT	TDP1 inh	GCN5L2 inh	PLK1 PBD block
CC1=C(CC(=O)c2ccc(Cl)cc2)C(=O)c2ccccc2C1=O	16µM	i	23µM	i	i	?
CCCSc1ncc(Cl)c(C(=O)Nc2ccc(CC)cc2)n1	i	i	i	i	i	nt
Cc1c(N(C)C)nc2ccccc2c1N	i	i	i	i	i	i
Fc1cnc(Cl)nc1NC1CCCCC1	?	?	?	nt	i	21µM
Cn1c(SCCC#N)nnc1-c1ccc(F)cc1	nt	nt	nt	i	i	nt
O=C(c1ccccc1)C1OC1C(=O)c1ccccc1 (stereo unspecified)	6.5µM	i	4.1µM	nt	nt	?
Cc1cc(NC(=O)CSc2nnc(Nc3ccccc3C)s2)no1	i	i	?	i	i	21.2µM
O=C(c1ccccc1)c1ccc(OCC(O)CN2CCN(S(=O)(=O)N3CCCCC3)CC2)cc1 (stereo unspecified)	18µM	i	?	i	i	i
CC(C)Cn1c(O)c(N=NC(=O)c2cccc(S(=O)(=O)N3CCCCC3)c2)c2ccccc21	13µM	i	16µM	i	i	i
CCOc1ccc(/C=N/NC(=O)c2csc(C)c2C)c(OCC)c1	i	i	i	i	i	i
Cc1cc(C)cc(C(=O)N2CC(=O)Nc3ccccc32)c1	0.581µM	i	0.92µM	i	i	i
COc1ccc(CNC(=O)C2(CC3CC(c4ccccc4)=NO3)CCN(C(=O)Cc3ccc(F)cc3)CC2)cc1 (stereo unspecified)	?	i	?	nt	nt	i
Cc1ccc(N2C(N)=C(C#N)C(c3cccnc3)C3=C2CC(C)(C)CC3=O)cc1 (stereo unspecified)	?	i	?	i	i	i
CCN(C(=O)CN1CCN(C)CC1)c1cccc2ccccc12	i	i	i	i	i	i
COC(=O)C1=C(Nc2ccc(C)cc2)C=C(C)C(C(=O)OC)C1c1cccc(OC)c1 (stereo unspecified)	?	i	?	i	i	i
Cc1ccc(-c2ccc(C3C4C=CCC(C)C4C(=O)N3Cc3ccccc3)c(F)c2)cc1 (stereo unspecified)	nt	i	nt	i	nt	nt
CS(=O)(=O)N(CC(=O)NCCSc1ccccn1)c1ccc(F)cc1	i	i	i	i	i	i
CC(CCc1ccc(O)cc1)NCCc1ccc(O)c(O)c1 (stereo unspecified)	15µM	i	27µM	i	i	i
Cc1sc(NC(=O)CCCC(=O)O)c(C(N)=O)c1-c1ccccc1	i	i	i	i	i	29.9µM
Cc1ccc(S(=O)(=O)N2CCC(=O)N(C(COCc3cccc(Cl)c3)Cc3ccccc3)CC2)cc1 (stereo unspecified)	18µM	i	i	i	i	i
CCc1ccc2occ(CC(=O)Nc3ccccc3C(F)(F)F)c2c1	i	i	i	i	i	nt
Cc1c(N/N=C(\C#N)C(=O)c2ccccc2)c(=O)n(-c2ccccc2)n1C	3.3µM	i	2.9µM	i	i	i
